Data as given in PubChem BioAssay AID2472 (National Center for Advancing Translational Sciences (NCATS), 2010).
Screen size: about 290,000 compounds; about 2,000 (0.69%) were called active. This is one part of a sample in which actives are shown more often than they occur. A number with no mark means an inactive call. Cut-off read from the data, not from the text of the source: active = activity change below about -30%; inactive = the rest, inconclusive results apart.
% is set by controls: 0 for no effect and ±100 for the full control effect.

Assay: qHTS Assay for Inhibitors of Fructose-1,6-bisphosphate Aldolase from Giardia Lamblia: Coupling assay counterscreen
Settings: coupling enzyme system counterscreen, AmpLite Red fluorescence; at 58.2 µM (top of the series)
Source text: MLPCN Grant: MH085699-01 Assay Provider: Osnat Herzberg, University of Maryland NCGC Assay Overview: The objective of this project is to obtain compounds that inhibit Giardia lamblia growth. G. lamblia is a human pathogen which afflicts impoverished nations; it is the most common cause of outbreaks of diarrhea in the United States. During the course of our study of potential drug targets in Giardia, we have identified the Class II (Zn2+ functions in electrophilic catalysis) fructose-1,6-bisphosphate aldolase (FBPA) as an excellent candidate for drug targeting. FBPA is a key glycolytic pathway enzyme, essential for G. lamblia survival. The human FBPA belongs to the Class I aldolases, which have a different substrate binding site structure and a radically different catalytic mechanism (employing a lysine-Schiff base intermediate). Therefore, affinity-based or mechanism-based inhibitors of the Giardia FBPA are expected not to interfere with the catalytic function of the human FBPA. A glyceraldehyde-3-phosphate dehydrogenase/triose phosphate isomerase/NAD/arsenate coupled assay was adapted to the 1536-well HTP format for use in the primary screen. This was done by coupling it to a diaphorase/resazurin/resorufin reaction that can be monitored by fluorescence (excitation, 544 nm; emission, 590 nm). Compounds identified in this screen will be further evaluated by coupling the […]/triose phosphate isomerase/NADH assay to a phenazine methosulfate/tetranitroblue tetrazolium color reaction. False positives due to the dehydrogenases and diaphorase inhibition will be eliminated, and selectivity assay will triage inhibitors of mammalian triose phosphate isomerase and the Class I FBPA. G. lamblia FBPA inhibitors identified by the in vitro analyses will be examined for growth inhibition of Giardia trophozoites, and for cytotoxicity in human cells. This assay specifically addresses whether activity observed in the primary screen (AID 2451) is related to inhibition of the coupling assay used, as opposed to inhibition of aldolase. Actives in this assay are considered inconclusive for activity against aldolase.
NCGC Assay Protocol: Step,Parameter,Value,Description 1,Coupling enzyme reagent,2 uL,glyceraldehyde-3-phosphate 2,Compound,23 nL,3.68 nM-57.5 uM final concentration 3,Time,10 min,RT Incubation 4,Substrate/detection Reagent,2 uL,Substrate + enzyme coupling system + AmpLite Red kit 5,Time,20 min,RT Incubation 6,Detector,525 nm/598 nm (Fluorescence),ViewLux Fluorescence Read (Read 1) Notes: 1,Medium-binding black solid-bottom Kalypsys plates. FRD or Kalypsys dispenser. 2,Compound Library (10 mM ,1:5 dilution). Pin-transferred for a [final] range of 3.68 nM-57.5 uM. 3,RT incubation 4,FRD or Kalypsys dispenser, 2 uL of reaction mixture. Bottle kept at 4C and covered in foil to protect from light. 5,RT incubation 6,ViewLux Protocol 1194; Excitation filter wheel A (525/20 Pol; BODIPY TMR FP), Emission filter wheel B (598/25 S; BODIPY TMR FP S). Keywords: Fructose-bisphosphate aldolase, FBPA , Giardia lamblia , Giardia, HTS, Inhibitors
`COc1ccc(N2CCN(C(C)=C3C(=O)c4ccccc4C3=O)CC2)cc1` showed an activity change, negative = inhibition of -5.52%.
`CC(C)N1CCc2c(sc(NC(=O)Cc3ccccc3)c2C#N)C1` gave an activity change, negative = inhibition of -3%.
Work on `CCC(=O)Nc1ccc2nn(-c3ccc(F)cc3)nc2c1` yielded an activity change, negative = inhibition of 0.799%.
With `Cc1ccc(CSCCNC(=O)CN(c2ccc(F)cc2)S(C)(=O)=O)cc1` the activity change, negative = inhibition was -1.38%.
`CCC(C)NC(=O)c1c(N)n(/N=C/c2cccs2)c2nc3ccccc3nc12` (stereo not given) showed an activity change, negative = inhibition of 5.17%.
With `CCCCCCCCCc1ccc(OCCOCCOCCOCCOCCOCCOCCOCCOCCO)cc1` the activity change, negative = inhibition was 0.692%.
In the case of `Cc1ccc(C2C3=C(Nc4[nH]n(-c5ccccc5)c(=O)c42)c2ccccc2C3=O)cc1` (stereo not given), the activity change, negative = inhibition was -44% (active).
Work on `NC(=O)C1CCN(C(=O)CC2C(=O)NCCN2Cc2cccc(Oc3ccccc3)c2)CC1` (stereo not given) yielded an activity change, negative = inhibition of -8.79%.
In the case of `CCCCC/C=C\C/C=C\C/C=C\CCCCCCC(N)=O`, the activity change, negative = inhibition was 2.69%.
With `CC(=O)c1c(-c2ccccc2)c2ccccc2[nH]c1=O` the activity change, negative = inhibition was 7.44%.
In the case of `CCC1Sc2ccc(S(=O)(=O)CCC(=O)NCc3cccs3)cc2NC1=O` (stereo not given), the activity change, negative = inhibition was -3.89%.
For `O=C(Nc1cccc([N+](=O)[O-])c1)N1CCc2ccccc2C1`, the activity change, negative = inhibition was -5.24%.
Work on `CC(C)(C)OC(=O)NCCCC1=CC2=CC(=O)C(C)(OC(=O)c3ccco3)C(=O)C2=CO1` (stereo not given) yielded an activity change, negative = inhibition of -0.316%.
For `CN(C)C(=O)CSc1n[nH]c(-c2ccco2)n1`, the activity change, negative = inhibition was -32.9% (active).
With `Cc1ccc(OCCOCCOc2ccc(Br)cc2/C=N\NC(=O)c2ccncc2)cc1` the activity change, negative = inhibition was -5.74%.
Compound `CC1(C)c2[nH]c3ccccc3c2C[C@H]2C(=O)N(N)CC(=O)N21` has an activity change, negative = inhibition of 2.07%.
Work on `Cc1cc2c(c(=O)n1Cc1ccccc1)C1O[C@](CCCCN3C(=O)c4ccccc4C3=O)(Cc3ccccc31)O2` yielded an activity change, negative = inhibition of -1.41%.
Work on `CCOc1ccc(NC(=O)CCC(=O)N/N=C/c2ccc([N+](=O)[O-])s2)cc1` yielded an activity change, negative = inhibition of 0.71%.
With `O=C(COCc1cc(-c2ccc3c(c2)OCO3)on1)N1CCN(c2cccc(Cl)c2)CC1` the activity change, negative = inhibition was -0.674%.
With `Cc1c(C)c2ccc(OCC(=O)N3CCN(c4cccc(Cl)c4)CC3)cc2oc1=O` the activity change, negative = inhibition was 1.47%.
For `COc1ccc(N2CCN(C(=O)CCSCc3ccccc3F)CC2)cc1`, the activity change, negative = inhibition was 2.76%.
For `Cc1ccc(/C=C(\C#N)C(=O)Nc2cccc3ncccc23)o1`, the activity change, negative = inhibition was -39% (active).
Compound `CCOc1ccc(CCNC(=O)Nc2ccccc2)cc1OCC` has an activity change, negative = inhibition of 1.61%.
In the case of `Cc1ccccc1-n1nc(C)c2c1N=C1C(Cl)=CC(Cl)=CN1C2c1ccc(C(=O)O)cc1` (stereo not given), the activity change, negative = inhibition was -39.1% (active).
With `Oc1cc(O)c2c(c1)OC(c1ccc(O)c(O)c1)C(O)C2` (stereo not given) the activity change, negative = inhibition was -34.5% (active).
